Results as given in PubChem BioAssay (EPA / NIEHS).
“And” between values parts separate entries of the source, which are not always exact repeats. Equal entries are not always repeated. The source made the active and inactive calls. The calls were made as follows: active = hit-call score of the fitted dose curve at least 0.9, where 1 is the maximum; inactive = score below 0.9.

read-out: Paternally Expressed 10 (PEG10), PEG10 (gene 23089); test: LTEA_HepaRG_PEG10: Life Technologies and Expression Analysis (LTEA) Assay for Paternally Expressed 10 (PEG10) using HepaRG (AID 2283520); conditions: mRNA level, 48 h; actives raise or lower the signal;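 as to AC50: PEG10 transcript by qRT-PCR normalised to ACTB GAPDH and POLR2A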
Method: LTEA_HepaRG is a cell based, multiplexed-readout assay that uses HepaRG, a human liver cell line, with measurements taken at 48 hours after chemical dosing on a 96-well plate.LTEA_HepaRG_PEG10 is one of 102 assay component(s) measured in the LTEA HepaRG cell culture assay. It is a marker of Cell proliferation, survival, death.Data from the assay component LTEA_HepaRG_PEG10 was analyzed into 1 endpoint. This assay endpoint, LTEA_HepaRG_PEG10, was analyzed with bidirectional fitting relative to DMSO as the negative control and baseline of activity. Using a type of inducible reporter, measures of mRNA induction for gain or loss-of-signal activity can be used to understand regulation of transcription factor activity. To generalize the intended target to other relatable targets, this assay endpoint is annotated to the dna binding intended target family, where the subfamily is xenobiotic metabolism.
A total of 1060 chemcials from the ToxCast library were tested in eight-point concentration-response experiments. Cell culture and cytotoxicity assays were conducted at Thermo Fisher Scientific's Custom Services facility (Madison, WI). A single lot of human HepaRG cells (Thermo Fisher Scientific, Frederick, MD) was used for the cell culture experiments. 96-well format collagen type I coated plates of human HepaRG cells were prepared using established methods. Briefly, cryopreserved HepaRG cells were thawed, plated at a density of approximately 100,000 cells/well in HepaRG Thaw, Plate, and General Purpose media (HPRG770, Thermo Fisher Scientific), and incubated for 48 hours. 0.5% DMSO was selected as vehicle control to balance the requisite need of DMSO in HepaRG cultures to maintain differentiation (for example, baseline metabolism, proportions of hepatocytes vs. cholangiocytes), while enabling further hepatic receptor pathway activation (for example, PXR and CAR) in response to chemical exposure. 48 hours after plating, the culture medium was replaced with HepaRG Serum-Free Incudtion Media. Cells were exposed to each test chemical in duplicate and maintained in CO2 incubators for another 48 hours. Chemical plates were thawed to room temperature and 200x concentrations of treatment groups were prepared. 8-point conentration-reponse curves were made with the highest exposure at 100 uM, followed by half-log dilutions, all in 0.5% DMSO. Each test plate contained variouse controls, induction positive controls (1mM phenobarbital), cytotoxicity positive controls ([…] aflatoxin B1), vehicle controls (0.5% DMSO), and total lysis controls (0.5% DMSO). Cell morphology images were taken using an Essen IncuCyte FLR automated microscope, with six 96-well plates imaged in about 24 minutes. Images were captured and exported and JPEG files. Spent culture media was transfered to black-well plates for the LDH assay, and remaining media was sorted at -80 C for later use. Cells were treated with RLT buffer and frozen until shipped for gene expression analysis. Total RNA was isolated from the cell suspension in 75 uL of Buffer RLT (Qiagen, Germantown, MD 20874) by Quintiles/Expression Analysis (Durham, NC) using a custom isolation procedure. Total RNA from each plate well was transferred to a preamplification plate. Fluidigm's 96.96 Dynamic ArrayTM (Fluidigm, Amsterdam, the Netherlands) technology was used for gene expression analyses by quantitative reverse transcription polymerase chain reaction (qRT-PCR, performed by Quintiles/Expression Analysis, Durham, NC)89. Standard TaqManTM Assays (Applied Biosystems/ThermoFisher Scientific, Foster City, CA) were used to assess the expression of 93 genes selected based on their selectivity and sensitivity to important hepatic receptors known to be modulated by environmental chemicals; importance in human hepatocyte functionality; and hepatotoxicity. […]

Row | SMILES | outcome | AC50
1 | COC(=O)C=C(C)OP(=O)(OC)OC | inactive | –
2 | CCOP(=S)(OCC)SCn1c(=O)oc2cc(Cl)ccc21 | inactive | –
3 | CC(C)(C)c1ccc(CSc2cnn(C(C)(C)C)c(=O)c2Cl)cc1 | – | 1.01 µM (active)
4 | CCOc1cc(Oc2ccc(C(F)(F)F)cc2Cl)ccc1[N+](=O)[O-] | – | 24.9 µM (active)
5 | CC(C)Oc1cc(-n2nc(C(C)(C)C)oc2=O)c(Cl)cc1Cl | – | 5.57 µM (active)
6 | CC1=C(C(=O)Nc2ccccc2)SCCO1 | inactive | –
7 | COc1nc(NC(C)C)nc(NC(C)C)n1 | inactive | –
8 | CCNc1nc(Cl)nc(NC(C)C)n1 | inactive | –
9 | CCCCC(CC)COC(=O)c1ccccc1C(=O)OCC(CC)CCCC (stereo not given) | inactive | –
10 | CCON=C(CC)C1=C(O)CC(c2c(C)cc(C)cc2C)CC1=O (stereo not given) | inactive | –
11 | CC(Oc1ccc(Cl)cc1Cl)C(=O)O (stereo not given) | inactive | –
12 | C=CCC1=C(C)[C@@H](OC(=O)[C@@H]2[C@@H](C=C(C)C)C2(C)C)CC1=O | – | 22.6 µM (active)
13 | CN(C)C(=S)SSC(=S)N(C)C | inactive | –
14 | CC(C)C1(C)N=C(c2nc3ccccc3cc2C(=O)O)NC1=O (stereo not given) | inactive | –
15 | Cc1ccc(-c2c(Cl)nc(C#N)n2S(=O)(=O)N(C)C)cc1 | – | 7.7 µM (active)
16 | CNC(=S)S | inactive | –
17 | COC(=O)c1ccccc1C(=O)OC | inactive | –
18 | CCOC(=O)C(Cl)Cc1cc(-n2nc(C)n(C(F)F)c2=O)c(F)cc1Cl (stereo not given) | inactive | –
19 | O=C(O)COc1nc(Cl)c(Cl)cc1Cl | – | 3.29 µM (active)
20 | O=C(Nc1ccccc1)Nc1ccnc(Cl)c1 | – | 31.8 µM (active)

Row | SMILES | outcome | AC50
21 | CCc1nn(C)c(C(=O)NCc2ccc(C(C)(C)C)cc2)c1Cl | – | 0.484 µM (active)
22 | CCCCNC(=O)n1c(NC(=O)OC)nc2ccccc21 | inactive | –
23 | CO/C=C(/C(=O)OC)c1ccccc1Oc1cc(Oc2ccccc2C#N)ncn1 | – | 27.9 µM (active) and 26.6 µM (active) and 17.5 µM (active)
24 | COP(=S)(OC)Oc1nc(Cl)c(Cl)cc1Cl | – | 69 µM (active)
25 | Cc1cc(Cl)ccc1OCC(=O)O | – | 9.94 µM (active)
26 | CCCCNC(=O)OCC#CI | inactive | –
27 | C#CCOS(=O)OC1CCCCC1Oc1ccc(C(C)(C)C)cc1 (stereo not given) | – | 24.2 µM (active)
28 | CCOC(=O)CC(SP(=S)(OC)OC)C(=O)OCC (stereo not given) | inactive | –
29 | CS/C(C)=N/OC(=O)N(C)SN(C)C(=O)O/N=C(\C)SC | inactive | –
30 | CNC(=O)ON=CC(C)(C)SC | inactive | –
31 | COC(=O)N(OC)c1ccccc1COc1ccn(-c2ccc(Cl)cc2)n1 | – | 17 µM (active)
32 | N#Cc1cc(Br)c(O)c(Br)c1 | – | 10.5 µM (active)
33 | COc1cnc(OC)n2nc(NS(=O)(=O)c3c(OCC(F)F)cccc3C(F)(F)F)nc12 | inactive | –
34 | CCNc1nc(Cl)nc(NCC)n1 | inactive | –
35 | CCCCOC(=O)c1ccccc1C(=O)OCCCC | inactive | –
36 | CC1COC(Cn2cncn2)(c2ccc(Oc3ccc(Cl)cc3)cc2Cl)O1 (stereo not given) | – | 59.1 µM (active)
37 | N#CC(CCc1ccc(Cl)cc1)(Cn1cncn1)c1ccccc1 (stereo not given) | – | 9.92 µM (active)
38 | COP(N)(=O)SC (stereo not given) | inactive | –
39 | Cc1c(F)c(F)c(COC(=O)C2C(/C=C(\Cl)C(F)(F)F)C2(C)C)c(F)c1F (stereo not given) | inactive | –
40 | Oc1ccccc1-c1ccccc1 | inactive | –
